High-throughput results as filed in PubChem BioAssay.
This is a sample that favours compounds with a hit; in the whole collection about 2.5% have one here.
SKOV3 invasion – Primary qHTS assay for Inhibitors of ovarian cancer metastasis using an organotypic tumor microenvironment (TME) model; SKOV3ip1-GFP adhesion/invasion on 3D omental model, fluorescence; Potency, µM (top dose mostly 45.8 µM), for inactives: at the highest dose activity change, negative = inhibition, usual class: inhibitors; 0.1% of 46,000 active; AID 1963576, 2024;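 further: potency means the concentration at half of the fitted maximal effect; plate controls were DMSO wells for no effect and tomatine positive control wells for full effect; nearly all actives have a fitted effect of over 65% in size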
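Adhesion/invasion was scored as fixed GFP-labeled SKOV3ip1 cell counts (488/509 nm), normalized to DMSO and tomatine controls. Cancer cells in serum-free medium, with four compound doses (0.36-46 umol/L), sat 2 hr at RT then 16 hr at 37 C on a 48 hr fibroblast/mesothelial/ECM culture.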
NTMT1 inh – Primary qHTS for Inhibitors of N-terminal methyltransferase 1 (NTMT1): MTaseGlo Assay. N-terminal Xaa-Pro-Lys N-methyltransferase 1 (Homo sapiens), Q9BV86. NTMT1 MTase-Glo SAH luminescence, purified enzyme. Potency, µM (top dose mostly 114 µM), inactives show at the highest dose activity change, negative = inhibition, most hits filed as inhibitors. 2.5% of 59,000 active. AID 1645870, 2021;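 further: potency means the concentration at half of the fitted maximal effect; plate controls were DMSO vehicle for no effect and no enzyme for full effect; nearly all actives have a fitted effect of over 65% in size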
Target sequence (Q9BV86 whole entry, looked up): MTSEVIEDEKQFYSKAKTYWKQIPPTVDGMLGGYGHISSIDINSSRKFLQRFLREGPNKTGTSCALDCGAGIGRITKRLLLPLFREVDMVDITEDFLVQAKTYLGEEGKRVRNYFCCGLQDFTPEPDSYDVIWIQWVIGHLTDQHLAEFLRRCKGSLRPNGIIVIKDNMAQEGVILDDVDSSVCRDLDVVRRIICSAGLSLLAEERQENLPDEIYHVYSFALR
GALK inh – qHTS Assay for Inhibitors of Human Galactokinase (GALK): NCGC Sytravon Library Screen; P51570; recombinant GALK, Kinase-Glo ATP luminescence, 1 h; Potency, µM (highest dose often 57.5 µM), for inactives: at the top dose activity, negative = inhibition, most hits filed as inhibitors; 44,000 tested, under 10 active;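 further: plate controls were full GALK reaction for no effect and reaction lacking GALK for full effect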
Target sequence (P51570 whole entry, looked up): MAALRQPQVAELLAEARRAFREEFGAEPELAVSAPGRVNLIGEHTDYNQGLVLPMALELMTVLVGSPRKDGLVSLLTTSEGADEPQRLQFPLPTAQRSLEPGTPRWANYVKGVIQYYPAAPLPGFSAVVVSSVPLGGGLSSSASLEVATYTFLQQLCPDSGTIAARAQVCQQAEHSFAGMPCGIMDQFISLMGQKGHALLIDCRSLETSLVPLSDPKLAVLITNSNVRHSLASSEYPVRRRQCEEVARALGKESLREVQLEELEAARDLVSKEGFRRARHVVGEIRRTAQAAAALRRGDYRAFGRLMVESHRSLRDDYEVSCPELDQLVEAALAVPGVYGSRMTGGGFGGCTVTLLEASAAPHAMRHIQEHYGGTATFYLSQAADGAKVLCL
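Reactions with and without enzyme served as controls. GALK at 5 nM phosphorylates 100 uM galactose using 35 uM ATP (HEPES pH 8.0, Mg2+) for 1 h at RT, with luminescence read 10 min after adding Kinase-Glo Plus.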
HTT prom inh – Primary qHTS for Identification of Small Molecule Inhibitors of Huntingtin Promoter Activity; HEK293 HTT promoter firefly luciferase reporter, 24 h; Potency, µM (top dose mostly 57.5 µM), for inactives: at the highest dose activity change, negative = inhibition, actives largely listed as inhibitors; 0.93% of 48,000 active; further: potency means the concentration at half of the fitted maximal effect; nearly all actives have a fitted effect of over 50% in size
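Firefly luciferase signal from promoter-reporter HEK293 cells was scaled between vehicle (0%) and zero RLU (-100%). Compounds were tested at final concentrations of up to 57.5 uM over 24 h at 37 degrees C. PTC124 at 50 uM final served as control inhibitor.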
PTAP-TSG101 blk – qHTS Validation Assay for Inhibitors of HIV-1 Budding by Blocking the Interaction of PTAP/TSG101: Sytravon Library Screen. 44,000 tested, under 10 active. Potency, µM (doses to about 115 µM), usual class: inhibitors. Tumor susceptibility gene 101 protein (Homo sapiens), Q99816. Fluorescence polarization, FITC-PTAP peptide/Tsg101, 20 min; further: potency means the concentration at half of the fitted maximal effect; 0% is about no effect
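FITC-labeled PTAP peptide (50 nM final) binding to Tsg101 binding domain (10 uM final) read by fluorescence polarization after 20 min at r.t. in HEPES pH 7.5 buffer. Actives by CRC class, <25 µM.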
HTT-AS act – Primary qHTS for Identification of Small Molecule Activators of Huntingtin-Antisense Promoter Activity. Potency, µM (titrated, usually from 57.5 µM), without a hit: at the highest dose activity change, positive = activation, hits mostly activators. HEK293 HTT-AS promoter firefly luciferase reporter, 24 h; response scale: percent change from vehicle, -100% = no light. 0.24% of 48,000 active; further: potency means the concentration at half of the fitted maximal effect; nearly all actives have a fitted effect of over 55% in size
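HEK293 Fluc reporter, 2,500 cells/well, 24 h pre-culture; cpds up to 57.5 uM final, 24 h 37 degrees C; Dual-Glo, 10 min RT; normalized vehicle = 0%, zero RLU = -100%.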
* hit, by the source's call; i = inactive; u = inconclusive; x = no result shown; ! = not confirmed by another sample; [ ] = dose if it differs, or a comment. The call rests on the fitted dose curve; in most records, active means well fitted curve in the direction sought with a large enough effect; inconclusive means small, poorly fitted or top-dose-only effect, or another doubt; inactive means no such curve, though single readings can be large; an effect the other way counts as inactive or inconclusive.

SMILES	SKOV3 invasion	NTMT1 inh	GALK inh	HTT prom inh	PTAP-TSG101 blk	HTT-AS act
Cc1cccc(CN2CCN(C(c3ccccc3)c3ccc(Cl)cc3)CC2)c1 (configuration not stated)	-11%	32µM*!	x	-2%	x	-16%
C=C1C(O)CCC2(C)CC3(OC)OC(=O)C(C)=C3CC12 (configuration not stated)	x	9%[57.5 µM]	x	x	x	x
Cc1ccc(C)c(NC(=O)c2ccc3c(c2)CCCN3S(C)(=O)=O)c1	-4%	-1%	4%	34%	i	7.9µM*
CC(C)(C)c1ccc(NC(=O)C2CCCN(c3cnccn3)C2)cc1 (configuration not stated)	-8%	89µM*	3%	-8%	i	19%
CC[N+](CC)(CC)CCOc1ccc(/C=C/c2ccccc2)cc1	x	28µM*	x	u	x	-34%
COc1cccc(C2=CC(c3ccccc3F)n3ncc(C(=O)Nc4ccc(F)cc4)c3N2)c1 (configuration not stated)	u	22µM*	3%	u	i	-31%
CC[N+](CC)(CC)CCOc1cccc(OCC[N+](CC)(CC)CC)c1OCC[N+](CC)(CC)CC	21%	8.9µM*!	x	-1%	x	-1%
Cc1nc(C)c(-c2ccc(SCC(=O)Nc3ccc(Cl)c(Cl)c3)nn2)s1	i	13%	-4%	18µM*	i	-32%
O=C(O)c1ccc(-c2c[nH]c3ncc(-c4ccccc4)cc23)cc1C1CCCC1	-10%	25µM*	x	-18%	x	-11%
Cc1csc(CNc2ncnc3ccc(-c4ccoc4)cc23)c1	x	-11%	x	x	x	x
CC1(C)CCC2(C(=O)OC3OCC(O)C(O)C3O)CCC3(C)C(=CCC4C5(C)CC(O)C(OC6OC(COC7OCC(O)C(O)C7O)C(O)C(O)C6O)C(C)(C)C5CCC43C)C2C1 (configuration not stated)	x	-5%[12.6 µM]	x	x	x	x
CC1=C(C(=O)Nc2ccccc2)C(c2ccccc2Cl)N=C(Nc2nc3ccccc3o2)N1 (configuration not stated)	x	3%	x	x	x	x
COc1cc(/C=C2\C(=O)Nc3ccccc32)ccc1O	x	79µM*	x	x	x	x
CC(O)(C#Cc1ccc2c(c1)N(c1nc(N)ncc1Cl)CC2)c1nccs1 (configuration not stated)	16%	35µM*	x	u	x	-23%
Cc1ccc(S(=O)(=O)NCC(Nc2cccc(Cl)c2)c2ccccc2)cc1 (configuration not stated)	-5%	15%	-1%	25µM*	i	-56%
COc1ccc(N2C(=O)N(c3c(C)cccc3Cl)Cc3cnc(Nc4ccc(C5CCN(C)CC5)cc4OC)nc32)nc1	x	-2%	x	x	x	x
CC(C)(C)c1ccc(CN2CCN(C(c3ccccc3)c3ccc(Cl)cc3)CC2)cc1 (configuration not stated)	x	-5%[57.5 µM]	x	x	x	x
C=C1C(=O)O[C@@H]2/C=C(\CO)CC/C=C(/C=O)C[C@@H](O)[C@@H]12	x	-7%[57.5 µM]	x	x	x	x
Cc1ccc(NS(=O)(=O)c2cc3c(cc2NCCO)NC(=O)CC3)cc1C	x	18%	x	x	x	x
Cc1cc(C(=O)Cn2cc(C#N)ccc2=O)c(C)n1Cc1ccccc1	x	-6%[57.5 µM]	x	x	x	x
COc1ccc(OC)c(CCNC(=O)C(C)n2nc(C)c3c(C)n(-c4ccc(C)cc4)nc3c2=O)c1 (configuration not stated)	i	89µM*	-1%	1.6µM*	i	-88%
COc1ccc(CCNC(=O)c2c(C)nn(-c3ccc(F)cc3)c2-n2cccc2)cc1OC	-15%	20%	-1%	20µM*	i	-34%
COc1ccc(-c2nc(CN3CCC(C(=O)NCCCN4CCN(c5ccccc5F)CC4)CC3)c(C)o2)cc1OC	7.1µM*	-18%	9%	-20%	i	-14%
CC(=O)N1CCC(Nc2cc(C(=O)NC[C@H](O)CN3CCc4ccccc4C3)ncn2)CC1	x	2%	x	x	x	x
COc1cc2ncnc(Nc3cccc(Cl)c3)c2cc1OC	4%	25µM*	x	1%	x	-12%
SMILES	SKOV3 invasion	NTMT1 inh	GALK inh	HTT prom inh	PTAP-TSG101 blk	HTT-AS act
CCC(C(=O)NCCc1cc(OC)ccc1OC)n1nc(C)c2c(C)n(-c3ccccc3)nc2c1=O (configuration not stated)	2%	-18%	0%	u	i	-12%
COc1ccc(NC(=O)c2[nH]c(C)c(C(C)=O)c2C)cc1S(=O)(=O)Nc1ccc(C#N)cc1	x	7%	x	x	x	x
CCOc1ccc(NC(=O)N(Cc2ccc(CC)cc2)Cc2cn[nH]c2-c2ccc(OC)cc2)cc1	11%	24%	-9%	u	i	-20%
Cc1c(C(=O)OC2CCCCCC2)[nH]c2c1C(=O)CC(c1ccccc1)C2 (configuration not stated)	-1%	4%	-12%	u	i	-25%
COc1ccc(C2CC(=O)N3CN(C4CCCCC4)CSC3=C2C#N)cc1 (configuration not stated)	-5%	13µM*	6%	7%	i	5%
Cc1ccc(S(=O)(=O)Nc2ccc(C(=O)Nc3nc(-c4ccccc4)cs3)cc2Cl)cc1	x	-1%	x	x	x	x
Cc1ccc(C)c(NC(=O)c2nc(S(=O)(=O)Cc3ccc(F)cc3)ncc2Cl)c1	11µM*	21%	-2%	u	i	-86%
Cc1cc(-c2nnc3n2CCCCC3)c(C)n1-c1ccc(C(C)(C)C)cc1	x	30%	x	x	x	x
CC1=C(C(=O)Nc2ccccc2Cl)C(c2ccccc2Br)N=C(Nc2nc3ccccc3o2)N1 (configuration not stated)	x	15%	x	x	x	x
COc1ccc(-c2c(C)nn3c(NCCN4CCOCC4)cc(C)nc23)cc1OC	x	-13%[57.5 µM]	x	x	x	x
Cc1ccnc(NC(=O)C(C)c2cccc(C(=O)c3ccccc3)c2)c1 (configuration not stated)	x	6%[57.5 µM]	x	x	x	x
O=C(c1cc2ccc3cccnc3c2[nH]1)N1CCN(c2cccc(Cl)c2)CC1	-9%	-3%	3%	u	i	-27%
